# 12-LOX inh = Primary qHTS assay for inhibitors of human arachidonate 12S-lipoxygenase (ALOX12): Round 2; Potency, µM (titrated, usually from 108 µM), without a hit: at the highest dose activity change, negative = inhibition, usual class: inhibitors; Polyunsaturated fatty acid lipoxygenase ALOX12 (Homo sapiens), P18054; AID 1671190, 2021; purified 12hLO, xylenol orange hydroperoxide absorbance; 580,000 tested, 1.1% active; note: potency is the fitted concentration of half-maximal effect
# Target sequence (P18054 whole entry, looked up): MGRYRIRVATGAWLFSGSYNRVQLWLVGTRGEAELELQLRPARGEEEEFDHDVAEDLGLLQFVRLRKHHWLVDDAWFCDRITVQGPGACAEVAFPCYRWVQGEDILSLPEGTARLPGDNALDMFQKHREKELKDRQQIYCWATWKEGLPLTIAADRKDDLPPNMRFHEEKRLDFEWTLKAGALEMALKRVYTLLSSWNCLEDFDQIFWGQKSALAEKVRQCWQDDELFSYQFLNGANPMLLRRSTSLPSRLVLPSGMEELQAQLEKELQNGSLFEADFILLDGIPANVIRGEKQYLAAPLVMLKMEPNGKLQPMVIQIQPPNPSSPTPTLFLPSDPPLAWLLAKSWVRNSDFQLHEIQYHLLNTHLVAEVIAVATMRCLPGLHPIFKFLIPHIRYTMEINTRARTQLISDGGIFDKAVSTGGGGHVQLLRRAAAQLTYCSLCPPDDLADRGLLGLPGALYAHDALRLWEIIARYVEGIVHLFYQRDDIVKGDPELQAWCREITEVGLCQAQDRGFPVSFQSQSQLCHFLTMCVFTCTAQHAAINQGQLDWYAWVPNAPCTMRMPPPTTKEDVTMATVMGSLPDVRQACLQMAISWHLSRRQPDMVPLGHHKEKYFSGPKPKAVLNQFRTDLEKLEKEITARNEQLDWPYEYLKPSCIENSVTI
#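 Hydroperoxide product was detected by ferrous iron/xylenol orange as the 573 to 405 nm absorbance ratio. Arachidonic acid at 40 uM (final) was turned over for 30 min at room temperature by 150 nM human 12hLO, pH 7.0 Hepes buffer, after 15 min compound preincubation.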
# HT1080-NT tox = qHTS for induction of synthetic lethality in tumor cells producing 2HG: qHTS for the HT-1080-NT fibrosarcoma cell line; 360,000 tested, 1.6% active; HT-1080-NT fibrosarcoma viability, CellTiter-Glo ATP luminescence, 48 h; Potency, µM (highest dose often 46.1 µM), without a hit: at the top dose activity, negative = less viability, hits mostly cytotoxic;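 note: NT is the 2HG producing partner of a matched IDH1 knockdown line; potency is the fitted concentration of half-maximal effect; 0% = DMSO-treated cells and -100% = media-only wells without cells; nearly all actives have a fitted effect of over 55% in size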
#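 HT-1080-NT; 750 cells/well; 5% FBS RPMI; 48 h compound, 37 degrees C; CellTiter-Glo luminescence; curve fitting and curve-class assignment.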
# IL-1B inflam inh = qHTS for Inhibitors of Inflammasome Signaling: IL-1-beta AlphaLISA Primary Screen. THP-1 LPS/ATP IL-1B secretion, AlphaLISA, 16 h; hits give low values. activity change, % at 57.5 µM. 360,000 tested, 4.7% active. AID 743279, 2014; in the data active = activity change below about -50%; inconclusive = mostly about -30% to -49%
#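 THP-1 cells pretreated 1 hr with compounds (up to 57.5 uM final), then stimulated with LPS (250 ng/mL final) plus ATP (1.25 mM final); secreted IL-1B measured by AlphaLISA after 16 hr, decreased signal indicating inhibition.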
# TDP1 cell noCPT = qHTS for Inhibitors of human tyrosyl-DNA phosphodiesterase 1 (TDP1): qHTS in cells in absence of CPT. AID 686978, 2013. DT40 Tdp1-/- hTDP1 cells, no CPT, ATP luminescence, 48 h. 420,000 tested, 15% active. Potency, µM (series often up to 46.2 µM), for inactives: top-dose activity change, negative = growth inhibition, actives largely listed as inhibitors; note: potency is the fitted concentration of half-maximal effect; nearly all actives have a fitted effect of over 55% in size
#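 Stably hTDP1-transfected Tdp1-null chicken DT40 cells were treated with library compounds minus camptothecin and grown for at least 48 hr at 37 °C, after which cellular ATP was quantified by luminescence.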
# HT1080 IDH1KD tx = qHTS for induction of synthetic lethality in tumor cells producing 2HG: qHTS for the HT-1080-IDH1KD cell line; HT-1080 IDH1 knockdown viability, ATP luminescence, 48 h; Potency, µM (series often up to 46.1 µM), for inactives: at the top dose activity, negative = toxicity, usual class: cytotoxic; 360,000 tested, 2% active;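 note: potency is the fitted concentration of half-maximal effect; 0% = DMSO wells and -100% = cell-free medium wells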
#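 % activity derives from luminescence (CellTiter-Glo), normalised to DMSO and no-cell wells. HT-1080-IDH1KD cells, 750/well, had 48 h compound exposure at 37 °C.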
# TDP1 cell CPT = qHTS for Inhibitors of human tyrosyl-DNA phosphodiesterase 1 (TDP1): qHTS in cells in presence of CPT; AID 686979, 2013; 420,000 tested, 12% active; chicken DT40 Tdp1-/-;hTDP1 cells + 20 nM CPT, ATP luminescence, 48 h; Potency, µM (highest dose often 46.2 µM), without a hit: at the highest dose activity change, negative = growth inhibition, usual class: inhibitors; note: potency is the fitted concentration of half-maximal effect; nearly all actives have a fitted effect of over 55% in size
#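 Cell growth measured by CellTiter-Glo luminescence after a minimum 48 h, 37 C compound exposure with 20 nM CPT in Tdp1-knockout DT40 cells stably expressing hTDP1, seeded 400/well; qHTS titration format.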
# Numbers without * were called inactive; ? = inconclusive; / = no result given. The entries come from a sample that favours hits as a whole. Unless noted, calls come from the whole dose curve; as a rule, active = well fitted curve in the direction sought with a large enough effect; inconclusive = small, poorly fitted or top-dose-only effect, or another doubt; inactive = no such curve, though single readings can be large; an effect the other way counts as inactive or inconclusive. Unless noted, % is set by controls: 0 for no effect and ±100 for the full control effect.
SMILES,12-LOX inh,HT1080-NT tox,IL-1B inflam inh,TDP1 cell noCPT,HT1080 IDH1KD tx,TDP1 cell CPT
Oc1csc(Cc2nc(-c3ccc4ccccc4c3)cs2)n1,27%,-13%,35,15µM*,-22%,?
COc1cc(C(=O)NCC(c2ccccc2)N(C)C)ccc1OCc1c(C)noc1C (centres undefined),316%,-20%,5,?,?,16µM*
S=c1[nH]nc(-c2ccccn2)n1/N=C/c1ccccc1,?,16%,18,-8%,18%,1%
CC(C)(C)c1ccc(C(=O)Nc2ccc(Oc3cccnc3)nc2)cc1,161%,-32%,-73*,13µM*,?,?
COc1ccc(-n2c(=O)c3c(C)c(C)sc3n(Cc3ccc(F)cc3)c2=O)c(OC)c1,-1%,0%,-9,13µM*,-1%,3%
CC(C)OCCCN1C(=O)c2[nH]nc(-c3ccccc3O)c2C1c1cccc(OCc2ccccc2)c1 (centres undefined),-11%,/,/,?,/,10µM*
Cc1cc(C)c2oc(-c3cc(NC(=O)c4cccnc4)cc(C)c3O)nc2c1,3%,/,/,/,/,/
COc1ccc(NC(=O)c2c(NC(=O)c3cccc(C)c3)sc3c2CCC3)cc1,-10%,/,/,3%,/,8%
CCOC(=O)c1c(CN2CCN(CCO)CC2)n(-c2ccccc2)c2cc(Br)c(O)cc12,?,?,-81*,18µM*,23µM*,?
Cc1ccc(CSc2ncc(Cl)c(C(=O)Oc3ccccc3F)n2)cc1,-21%,/,/,-5%,/,-8%
CCn1cc(CNC(=O)c2cc(COc3ccc(F)cc3Cl)on2)cn1,0%,?,-21,5.8µM*,-22%,21µM*
COc1ccc(NC(=O)CSc2ccccc2)c([N+](=O)[O-])c1,-9%,?,-10,29µM*,-1%,-1%
Cc1cc(C)n(-c2nc(NCCO)c3c4c(sc3n2)CCCC4)n1,0%,-7%,-5,?,-9%,?
Cc1ccc(S(=O)(=O)N2CCC(=O)N(CCOC(=O)Nc3cc(C)cc(C)c3)CC2)cc1,-13%,-6%,-12,?,0%,16µM*
Cn1cnc([N+](=O)[O-])c1Sc1ncn[nH]1,-4%,0%,0,16µM*,-7%,18µM*
O=C(CSc1nc2ccccc2c(=O)n1CC1CCCO1)N1CCN(c2ccccc2)CC1 (centres undefined),-14%,?,0,23µM*,-30%,26µM*
Cc1oc2c(c1C(=O)NCc1ccncc1)CN(Cc1cccc(F)c1)CC2,-5%,/,/,/,/,/
Cc1ccc(C(=O)NCC(c2ccco2)N2CCc3ccccc32)cc1C (centres undefined),-28%,-14%,-12,16µM*,-27%,21µM*
COc1ccc(-c2ccnc3nc(-c4cccs4)nn23)c(F)c1,23%,/,/,/,/,/
Cc1ccc(NCc2cccn2-c2nnc(N3CCC(C(=O)NCCC(C)C)CC3)s2)cc1,-19%,/,/,21µM*,/,?
COc1ccccc1NC(=O)C(=O)NCC(c1ccco1)N1CCc2ccccc21 (centres undefined),?,-2%,-8,?,-2%,?
Cn1c(SCC(=O)NCc2ccco2)nnc1-c1c[nH]c2ccccc12,25%,0%,10,-23%,1%,21µM*
COc1cc(NC(=O)CSc2nc3nc(C)c(Cc4ccccc4Cl)c(C)n3n2)cc(OC)c1,-30%,/,/,?,/,?
C=CCNC(=S)N/N=C/c1ccc(-c2cc(Cl)ccc2Cl)o1,237%,1%,2,?,2%,?
O=c1c2ccsc2ncn1Cc1coc(-c2cccc(Cl)c2)n1,4%,/,/,/,/,/
COc1ccc(Nc2cc(C(=O)NCc3ccco3)c3ccccc3n2)c(OC)c1,-9%,-1%,9,23µM*,-3%,?
CC(C)CN(C(=O)COC(=O)c1cnc(Cl)c(Cl)c1)c1c(N)n(Cc2ccccc2)c(=O)[nH]c1=O,-2%,-2%,-96*,-10%,-6%,-24%
